# Source: PubChem BioAssay (National Center for Advancing Translational Sciences (NCATS))
# This is one part of a sample in which hits are shown more often than they occur.
# CRE Fsk mod – Cell signaling CRE-BLA (Fsk stim); CHO CRE-bla reporter (cAMP response element driving beta-lactamase), forskolin EC10, beta-lactamase ratio; Potency, µM (titrated, usually from 38.2 µM), usual class: activators; 71,000 tested, 2.5% active; AID 662, 2007; active = well fitted activation curve with a large enough effect in the signal ratio, with a control signal flat, not every such curve was filed as active; inconclusive = small, poorly fitted or top-dose-only effect, or effect the other way, or a change in a side signal; the % refers to the signal ratio
#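 CRE-bla CHO reporter cells treated with compound titration plus EC10 NKH 477 (water-soluble forskolin), incubated 3 h at 37 °C; CCF4 loading 2 h at room temperature, 460/530 nm emission ratio read, AC50 values derived for positive or negative modulators.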
# ERK AVP inh – qHTS Assay for Inhibitors of the ERK Signaling Pathway using a Homogeneous Screening Assay; 72,000 tested, 0.99% active; AID 995, 2007; HEK293-V1b, vasopressin-stimulated pERK AlphaScreen; Potency, µM (highest dose often 57.5 µM), actives largely listed as inhibitors; note: nearly all actives have a fitted effect of over 55% in size
#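 HEK293 cells stably expressing V1b receptor, seeded overnight in 1% FBS, were treated with compounds for 30 min at 37C, then stimulated 5 min with 25 nM vasopressin; phospho-ERK read by AlphaScreen SureFire after lysis.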
# Imprint erasure – qHTS Assay for Compounds that Induce Erasure of Genomic Imprints; AID 1948, 2009; mouse ES Peg3-LacZ reporter, beta-gal luminescence, 40 h; Potency, µM (doses to about 60.7 µM), most hits filed as activators; 110,000 tested, 0.02% active
#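 Imprint erasure is scored as LacZ activity from the silenced maternal Peg3 allele in feeder-free female ES cells cultured 40 h with LIF. Luminescence is normalized to in-plate negative controls and fitted to the Hill equation.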
# IkB sig inh – IkB Signaling | ABC-DLBCL IkBa-CBG/CBR dual luciferase ratio, 4 h; response scale: scaled: untreated 0%, proteasome inhibitor 100% | Potency, µM (series often up to 57.1 µM) | 110,000 tested, 0.04% active; active = well fitted curve in the direction sought with a large enough effect in the signal ratio, not every such curve was filed as active; inconclusive = small, poorly fitted or top-dose-only effect, or a change in a side signal; the % refers to the signal ratio;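 note: the direction sought is a rising ratio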
#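 Luminescence ratio of IκBα-fused green versus native red beetle luciferase in OCI-Ly3 cells, 4 h post-doxycycline with compound; red signal alone, scaled from basal (0%) to zero light (-100%), flagged nonspecific or cytotoxic effects.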
# Hits are given with their value; i = inactive; ? = inconclusive; nt = no result shown; [ ] = another dose, or the depositor's remark. Unless noted, calls come from the whole dose curve; as a rule, active = well fitted curve in the direction sought with a large enough effect; inconclusive = small, poorly fitted or top-dose-only effect, or another doubt; inactive = no such curve, though single readings can be large; an effect the other way counts as inactive or inconclusive.
SMILES,CRE Fsk mod,ERK AVP inh,Imprint erasure,IkB sig inh
COc1cccc2c(=O)c3c(cnn3C)n(C)c12,10µM,i,i,i
CCc1c(C)c(C#N)c2nc3ccccc3n2c1N(C)C,2.51µM,i,i,i
COc1ncc2nc(-c3ccc(Cl)cc3)c(=O)n(Cc3cccs3)c2n1,13µM,i,i,i[11.4 µM]
O=C(c1ccccc1Cl)N1CCC(c2nc3c(nnn3Cc3ccco3)c(=O)[nH]2)CC1,10µM,?,i,i
CNC(=O)[C@H]1O[C@H](n2cnc3c(NCc4cccc(I)c4)nc(Cl)nc32)[C@@H](O)[C@@H]1O,?,15.8µM,i,?
COc1cccc(Cn2c(=O)c(-c3ccc(Cl)cc3)nc3cnc(OC)nc32)c1,7.9µM,i,i,i[11.4 µM]
COc1cc(OC)cc(C(=O)OCn2nnc3ccccc3c2=O)c1,12.6µM,nt,i,i
Nc1nc(Cl)nc2c1ncn2[C@@H]1O[C@H](CO)[C@H](O)[C@H]1O,nt,nt,i,nt
COc1ccc(-c2cc(OC)c3c(C)oc(C)c3c(=O)c2)cc1OC,12.6µM,?,i,?
CC1(C)OCC(CSC2=C(SCC3COC(C)(C)O3)C(=O)c3ncccc3C2=O)O1 (stereo not drawn),i,15.8µM,i,nt
CSc1nc(N)c2ncn([C@@H]3O[C@H](COP(=O)(O)OP(=O)(O)OP(=O)(O)O)[C@H](O)[C@H]3O)c2n1,nt,nt,i,nt
COC(=O)c1ccc(CSc2nc3c(cnn3-c3ccccc3)c(=O)[nH]2)o1,3.98µM,i,i,i
COc1ccc(-c2coc3cc(O)cc(O)c3c2=O)cc1,?,15.8µM,i,i[11.4 µM]
CC(=O)OCCNc1cc(N2CCN(C)CC2)c2noc3c2c1C(=O)c1ccccc1-3,?,15.8µM,i,i
O=C1CCCC=C1[C@H](CCc1ccccc1)OC(=O)c1ccc(Br)cc1,nt,i[11.5 µM],nt,nt
CC1(C)[C@@H]2CC[C@@](C)(C2)[C@H]1OC(=O)c1ccccc1C(=O)O,i[7.6 µM],i[11.5 µM],i[10.9 µM],i[11.4 µM]
O=C(CSc1ncnc2c1oc1ccccc12)OCc1ccccc1,?,i,i,i
CCC(C)n1c(-c2cccs2)nc2nc3ccccc3nc21 (stereo not drawn),10µM,i,i,i
O=c1n(Cc2cc3c(cc2Cl)OCO3)c(=O)n2n1CC[C@H]1/C(=N\OC[C@@H](O)COCc3ccco3)[C@H]3O[C@@H]3[C@@H](O)[C@@H]12,nt,i[11.5 µM],nt,nt
O=C(OCn1nnc2ccccc2c1=O)c1ccc2ncsc2c1,i,i,i,i
CCN1C(=O)[C@@H]2[C@H]3C(=CC[C@@H]2C1=O)C1(OCCCO1)[C@H]1O[C@@H]1[C@H]3O,nt,i[11.5 µM],nt,nt
O=C1c2cccnc2-c2ncccc21,?,i,i,i
N#CCCn1c(=O)c(-c2cccc(C#N)c2)nc2cnc(N3CCOCC3)nc21,?,i,i,i[11.4 µM]
CC(C)C1O[C@H](/C=C\c2ccccc2)OCC1(C)C (stereo partly drawn),nt,nt,i[10.9 µM],nt
COc1cccc(Cn2c(=O)c(-c3ccc(Cl)cc3)nc3cnc(N4CCN(C)CC4)nc32)c1,?,i,i,i[11.4 µM]
SMILES,CRE Fsk mod,ERK AVP inh,Imprint erasure,IkB sig inh
CN1[C@@H]2CC(OC(=O)[C@H](CO)c3ccccc3)C[C@@H]1[C@H]1O[C@H]12 (stereo partly drawn),i,i,i,i
Nc1nc(N2CCOCC2)nc(N(c2ccccc2)c2ccccc2)n1,i,nt,i,i
CCCc1nc(SCc2ccccn2)c2c(=O)n(C)c(=O)n(C)c2n1,5µM,nt,i,i
CC(=O)OC[C@@H]1O[C@H](C/C=N\OC[C@@H](O)COCc2ccco2)C=C[C@@H]1OC(C)=O,nt,i[11.5 µM],nt,nt
COc1ccc(CC(=O)Nc2cccc(-c3nnc(-c4cccc(C)c4)o3)c2)cc1OC,?,3.2µM,i,?
COC(=O)c1ccc(CSc2nc3c(cnn3-c3ccc(Cl)cc3)c(=O)[nH]2)o1,?,i,i,i
CC1=C2[C@H](/C=C(\C)C(=O)O)CC[C@@H](C)[C@H]2CC1,i,i,i,i
COc1cc2ncnc(Nc3cccc(Cl)c3)c2cc1OC,?,20µM,i,i
COc1ccc(CC(=O)Nc2ccc(-c3nnc(-c4ccccc4)o3)cc2)cc1OC,i,i,i,?
O=C(O)CSc1nnc(Cn2nnc3ccccc32)n1CCc1ccccc1,7.94µM,i,i,i
COC(=O)c1cc(OC)c(OC)cc1NC(=O)c1c(-c2ccccc2Cl)noc1C,1µM,i,i,i
C[C@@]12CC[C@@H]3[C@H](CCC4=CC(=O)CC[C@]43C)[C@@H]1CC[C@@H]2C(=O)Cn1cnc2c(=S)nc[nH]c21,i[7.6 µM],i[11.5 µM],i[10.9 µM],i[11.4 µM]
COc1cccc(Cn2c(=O)cnc3cnc(N(C)C)nc32)c1,6.3µM,i,?,i[11.4 µM]
N=c1c(C(=O)NCc2ccc(F)cc2)cc2c(=O)n3ccccc3nc2n1CCCN1CCOCC1,2.5µM,i,i,i
CNc1ccc(O)cc1,i,i,i,?
CCn1cnc2sc(C(=O)N(Cc3ccc(N(C)C)cc3)Cc3ccco3)c(C)c2c1=O,12.6µM,i,i,?
COC(=O)C/C=C\[C@@H](C)[C@@H](/C=N\OC[C@@H](C)[C@H](OCc1ccccc1)C(C)C)OC,nt,i[11.5 µM],nt,nt
CC#C[C@]1(O)CC[C@H]2[C@@H]3CCC4=CC(=O)CCC4=C3[C@H](c3ccc(N(C)C)cc3)C[C@@]21C,i,12.6µM,i,?
CCNc1ncc2ncc(=O)n(Cc3ccc(F)cc3)c2n1,?,?,i,i[11.4 µM]
CCN(CC)c1nc2ccccc2nc1C(C#N)C(=O)NCCCOC (stereo not drawn),6.31µM,i,i,i
O=C1[C@@H]2[C@@H](C(=O)N1c1ccc(OCc3ccccc3)cc1)[C@@H]1c3ccccc3[C@@H]2[n+]2ccccc21,i[7.6 µM],i[11.5 µM],i[10.9 µM],i[11.4 µM]
C=C1CC[C@H]2C(C)(C)[C@H](O)CC[C@]2(C)[C@@H]1COc1ccc2ccc(=O)oc2c1,i,nt,nt,i[11.4 µM]
COc1cc(-c2cc(OC)c3c(C)oc(C)c3c(=O)c2)ccc1O,i,?,i,i
Cc1cc(C)cc(OCCCCCNCCO)c1,i,i,i,i
O=c1c(-c2ccc(Cl)cc2)nc2cncnc2n1Cc1ccccc1,13µM,i,nt,i[11.4 µM]
SMILES,CRE Fsk mod,ERK AVP inh,Imprint erasure,IkB sig inh
COC(=O)c1cc(OC)c(OC)cc1NC(=O)c1ccco1,1.6µM,i,i,i
NC(=O)CCCCC(N)=O,i,i,i,i
Cc1cccc(C2=N[C@@H](Cc3ccccc3)CO2)c1,nt,nt,i,nt
CC(C)c1ccc(/C(C(=O)O)=C(\O)C(=O)O)cc1,i[7.6 µM],i[11.5 µM],i[10.9 µM],i[11.4 µM]
COC(=O)c1sccc1NC(=O)c1c(C)noc1C,i,i,i,i
N[C@@H](C(=O)O)[C@@H]1C[C@H]1C(=O)O,i,nt,nt,i
CC(C)(C)/C(O)=C(/C#N)c1nc2ccccc2[nH]1,?,20µM,i,?
COc1ccccc1CNc1nc(-c2cccc(NS(C)(=O)=O)c2)nc2ccccc12,i,i,i,i[11.4 µM]
